According to PubChem BioAssay (NCATS):
Results filed as inconclusive are left out. Calls of active or inactive are those of the source. Calls follow the shape of the dose curve; as a rule, active = well fitted curve in the direction sought with a large enough effect; inconclusive = small, poorly fitted or top-dose-only effect, or another doubt; inactive = no such curve, though single readings can be large; an effect the other way counts as inactive or inconclusive.

Legend:
[1] = target: Cellular tumor antigen p53 (Homo sapiens) (UniProt P04637); assay: Primary qHTS for small molecule compounds that upregulate eGFP-tagged delta133p53alpha (in N-terminal) cells. (AID 2060322); details: NCI-H358 eGFP-delta133p53alpha fluorescence, 24 h; activation: active compounds read high;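 also: series mostly up to about 56 µM; 0% = DMSO vehicle and 100% = reference activator; nearly all actives have a fitted effect of over 75% in size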
Cellular tumor antigen p53 (Homo sapiens), sequence (P04637 whole entry, looked up): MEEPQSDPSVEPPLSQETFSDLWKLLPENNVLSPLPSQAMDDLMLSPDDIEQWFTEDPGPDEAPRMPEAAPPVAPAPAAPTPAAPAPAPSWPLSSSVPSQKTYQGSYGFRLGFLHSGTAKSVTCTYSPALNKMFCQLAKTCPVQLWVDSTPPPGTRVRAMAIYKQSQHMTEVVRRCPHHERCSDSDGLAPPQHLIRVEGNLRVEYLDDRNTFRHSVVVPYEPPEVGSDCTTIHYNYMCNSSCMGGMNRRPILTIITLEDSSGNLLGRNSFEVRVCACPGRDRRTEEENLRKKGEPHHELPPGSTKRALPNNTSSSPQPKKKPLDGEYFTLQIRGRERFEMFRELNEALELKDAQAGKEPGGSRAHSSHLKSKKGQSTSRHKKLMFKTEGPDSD
Summary of the method: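 NCI-H358 cells pre-induced 24 h with 10 ng/ml doxycycline to express N-terminal eGFP-delta133p53alpha, then dosed 24 h at 37C without doxycycline; fixed, Hoechst-stained, GFP intensity by laser scanning cytometry, normalized to DMSO (0%) and 57.5 uM 5-azacytidine (100%).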

[2] = target: Aldehyde dehydrogenase, mitochondrial (Homo sapiens) (UniProt P05091); assay: qHTS for Inhibitors of the Aldehyde Dehydrogenase Family (ALDH2) Primary screen (AID 2061308);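 also: plate controls were vehicle for no effect and reference inhibitor for full effect; nearly all actives have a fitted effect of over 55% in size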
[3] = target: Retinaldehyde dehydrogenase 3 (Homo sapiens) (UniProt P47895); assay: qHTS for Inhibitors of the Aldehyde Dehydrogenase Family (ALDH1A3) Primary screen (AID 2061315);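 also: plate controls were DMSO vehicle for no effect and reference inhibitor for full effect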

CC1OC(OC2C(OC3C(O[C@H]4CC[C@@]5(C)C(CC[C@]6(C)C5C(=O)CC5=C7CC(C)(C)CC(O)[C@]7(C)CC[C@]56C)C4(C)C)OC(C(=O)O)C(O)C3O)OCC(O)C2O)C(O)C(O)C1O (some centres undefined)
inactive: activation [1] -11.5% | Potency [2] | Potency [3]

CCOP(=O)(Cc1ccc(C(=O)Nc2ccc(Br)cc2C#N)cc1)OCC
inactive: activation [1] 2.33% | Potency [2] | Potency [3]

COc1ccc(CCc2nc3cc(-c4c(C)noc4C)ccc3n2CC(C)N2CCOCC2)cc1Cl (centres undefined)
inactive: activation [1] 3.67% | Potency [2] | Potency [3]

O=C(/C=C\c1ccc(O)cc1)N[C@@H](Cc1ccc(O)cc1)C(=O)O
inactive: activation [1] 17.9% | Potency [2] | Potency [3]

C[C@H](NC(=O)CCc1nc2ccccc2c(=O)[nH]1)c1ccccc1
inactive: activation [1] 1% | Potency [2] | Potency [3]

C[C@@H]1CC[C@]2(C(=O)OC3OC(CO)C(O)C(O)C3O)CC[C@]3(C)C(=CCC4[C@@]5(C)CC[C@H](O)[C@](C)(C(=O)O)C5CC[C@]43C)C2[C@]1(C)O (some centres undefined)
inactive: activation [1] -8.93% | Potency [2] | Potency [3]

Cc1onc(-c2c(F)cccc2Cl)c1C(=O)N[C@@H]1C(=O)N2[C@@H]1SC(C)(C)[C@@H]2C(=O)O
inactive: activation [1] -1.67% | Potency [2] | Potency [3]

C[C@H](NC(c1cccc2[nH]c(=O)c(=O)[nH]c12)P(=O)(O)O)c1ccc(Br)cc1 (some centres undefined)
inactive: activation [1] -12.3% | Potency [2] | Potency [3]

C=C(CO[C@@H]1O[C@H](CO[C@@H]2OC[C@](O)(CO)[C@H]2O)[C@@H](O)[C@H](O)[C@H]1O)C1Cc2cc(C(C)=O)ccc2O1 (some centres undefined)
inactive: activation [1] -12.2% | Potency [2] | Potency [3]

N#Cc1ccc(-c2ccc(S(=O)(=O)Nc3cccc(N)n3)cc2)cc1
inactive: activation [1] 2.86% | Potency [2] | Potency [3]

COC1C(OC(=O)/C=C/C=C/C=C/C=C/C(=O)O)CCC2(CO2)C1C1(C)OC1CC=C(C)C (centres undefined)
inactive: activation [1] 10.7% | Potency [2] | Potency [3]

COC(=O)CC(C)(O)CC(=O)OCc1ccc(O[C@@H]2O[C@H](CO)[C@@H](O)[C@H](O)[C@H]2O)cc1 (some centres undefined)
inactive: activation [1] -5.34% | Potency [2] | Potency [3]

C/C=C(/C=C(C)/C=C/C=C/C=C(\C)C(=O)C12OC1C(O)(CCO)NC2=O)C(=O)OC (centres undefined)
inactive: activation [1] -13.7% | Potency [2] | Potency [3]

C/C=C(\C)C(=O)O[C@@H]1CC2[C@@H](CC=C3C[C@@H](O[C@H]4C[C@H](OC)[C@H](O[C@H]5C[C@H](OC)[C@H](O[C@H]6C[C@H](OC)[C@H](O[C@H]7C[C@@H](OC)[C@H](O[C@@H]8O[C@H](CO)[C@@H](O)[C@H](O)[C@H]8O)[C@@H](C)O7)[C@@H](C)O6)[C@@H](C)O5)[C@@H](C)O4)CC[C@@]32C)[C@@]2(O)CC[C@H](C(C)=O)[C@@]12C (some centres undefined)
inactive: activation [1] -9.92% | activity change, negative = inhibition [2] 15.2% [at 11.2 µM] | activity change, negative = inhibition [3] -14.5% [at 11.2 µM]

CC1(C)CC23[C@@H]4CC(=O)[C@@H]2COC(=O)[C@@H]3CC[C@H]41
inactive: activation [1] -5.36% | Potency [2] | Potency [3]

COC(O)(CC(C)C)C1Oc2cc(C)[nH]c(=O)c2O1 (centres undefined)
inactive: activation [1] -26.7% | Potency [2] | Potency [3]

C=CC[C@]12C[C@@H](OC)C(=O)C(OC)=C1O[C@@H](c1cc(OC)c3c(c1)OCO3)[C@@H]2C
inactive: activation [1] -13.4% | Potency [2] | Potency [3]

CC(C)CNCc1ccc(-c2ccccc2S(=O)(=O)N2CCCC2)cc1
inactive: activation [1] 11.7% | Potency [2] | Potency [3]

CC(=O)N[C@H]1[C@H](O[C@H]2CC[C@@]3(C)C(CC[C@]4(C)C3CC=C3[C@@H]5CC(C)(C)CC[C@]5(C(=O)OC5OCC(O)C(O)C5O)CC[C@]34C)C2(C)C)O[C@H](COC2OC(C)C(O)C(OC3OC(C)C(O)C(O)C3O)C2O)[C@@H](O)[C@@H]1O (some centres undefined)
inactive: activation [1] -26% | Potency [2] | Potency [3]

O=C(Cn1c2ccccc2c2nc3n(c(=O)c21)CCS3)N1CCCC1
inactive: activation [1] 5.67% | Potency [2] | Potency [3]

O=C(O)[C@H]1Cc2ccccc2CN1
inactive: activation [1] 6.21% | activity change, negative = inhibition [2] 6.47% [at 5.59 µM] | activity change, negative = inhibition [3] -14.2% [at 5.59 µM]

O=C(OCC1OC(Oc2ccc(O)cc2COC(=O)C2(O)C(O)CCC(=O)C2OC(=O)C2C=CCC2)C(OC(=O)C2C=CCC2)C(O)C1O)C1C=CCC1 (centres undefined)
inactive: activation [1] -3.05% | Potency [2] | Potency [3]

CC(=O)O[C@@H]1[C@H](O)[C@@H](O[C@@H]2O[C@@H](C)[C@H](O[C@@H]3OC[C@@H](O)[C@H](O[C@@H]4OC[C@@H](O)[C@H](O)[C@H]4O)[C@H]3O)[C@@H](O[C@@H]3O[C@H](CO)[C@@H](O)[C@H](O)[C@H]3O)[C@H]2O)[C@H](OC(=O)[C@]23CCC(C)(C)C[C@H]2C2=CCC4[C@@]5(C)CC[C@H](O[C@@H]6O[C@H](C(=O)O)[C@@H](O)[C@H](O[C@@H]7OC[C@@H](O)[C@H](O)[C@H]7O)[C@H]6O[C@@H]6O[C@H](CO)[C@H](O)[C@H](O)[C@H]6O)[C@@](C)(C=O)C5CC[C@@]4(C)[C@]2(C)CC3)O[C@@H]1C (some centres undefined)
inactive: activation [1] -9.16% | activity change, negative = inhibition [2] 5.14% [at 11.2 µM] | activity change, negative = inhibition [3] -8.36% [at 11.2 µM]
